The results in this text go back to PubChem BioAssay (NCI).

About 83,000 compounds went through this panel and 20% of them were active in at least one assay; those are over-represented in the sample as a whole.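 Cells were grown in 96-well plates and exposed to the test compound at a single concentration for 48 hours; results are reported as percent growth, with values below 10 considered active.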 A number with no mark means an inactive call. Calls of active or inactive are those of the source.

Assay in all cases: NCI-60 one-dose screen, 48 h (100 = growth as untreated, 0 = no growth, -100 = all killed)
Common to all, as to conditions: 10 µM unless noted

Test [1] deals with DU-145 prostate.
For test [2], the system named is K-562 leukemia.
Test [3] deals with MALME-3M melanoma.
For test [4], the system named is MDA-MB-231 breast.
Test [5] concerns RXF 393 renal.
Test [6] concerns SF-268 CNS.
Test [7] relates to SF-295 CNS.
Test [8] concerns SF-539 CNS.
Test [9] deals with UACC-257 melanoma.
Test [10] relates to M14 melanoma.
The test system of test [11] is HCT-15 colon.
Test [12] relates to HT29 colon.
In test [13] the test system is SNB-75 CNS.
In test [14] the test system is SNB-19 CNS.
The subject of test [15] is U251 CNS.
For test [16], the system named is PC-3 prostate.
For test [17], the system named is SK-MEL-5 melanoma.
For test [18], the system named is UACC-62 melanoma.
For test [19], the system named is SK-MEL-28 melanoma.
Test [20] deals with LOX IMVI melanoma.

Consider `O=C(Nc1cccnc1)c1ccc2ccc3ccc(C(=O)Nc4cccnc4)nc3c2n1`, for which the growth is 14.6% in test [1]; 17.1% in test [2]; 46.7% in [3]; 25.2% in test [4]; -50.4% (active) in [5]; 15.9% in test [6]. Also, the growth in [7] was 5.39% (active); in test [8] it was -6.56% (active); in [9], 30.8%; in test [10] it was 15.5%; in test [11], 19.9%; in [12] it was 7.42% (active). Also, the growth in test [13] was 40.6%; in test [14], 13.2%; in [15] it was 12.2%; in [16], 33.2%; in test [17] it was 26.3%; in [18] it was 29%. In addition, the growth in test [19] was 17.7%.
For `O=c1[nH]c2cc(Cl)c(Cl)cc2n2cc3ncccc3c12`, the growth is 100% in test [1]; 65.5% in test [2]; 128% in test [3]; 89.4% in [4]; 112% in test [5]; 95.1% in test [6]. The growth in [7] was 58.5%; in [8] it was 112%; in test [9] it was 97.8%; in [10], 101%; in [11], 85.9%; in test [12], 67.9%. The growth was 67.2% in [13]; 86.8% in test [14]; 72.6% in test [15]; 72.8% in [16]; 84.8% in test [17]; 57.8% in test [18]. The growth in test [19] is 120%.
Regarding `O=C1/C(=C\c2cn(CC(O)CN3CCCCC3)c3ccccc23)c2ccccc2N1c1c(Cl)cccc1Cl` (stereo unspecified), the growth in test [1] was -99.8% (active); in test [2] it was -35.6% (active); in [3] it was -65.9% (active); in [4], -81.6% (active); in [5] it was -87.6% (active); in [6], -76.8% (active). The growth in [7] was -82.7% (active); in test [8] it was -82.4% (active); in test [9] it was -98.1% (active); in [10], -81.1% (active); in [11] it was -72.8% (active); in [12], -85% (active). Moreover, the growth in test [13] is -98.6% (active); in test [14], -71.2% (active); in test [15] it was -93.8% (active); in [16], -88.7% (active); in test [17] it was -100% (active); in [18] it was -84% (active). For the same compound, the growth in test [20] was -85.1% (active); in test [19], -94.4% (active).
As to `CCc1cccc(Cl)c1`, the growth in [1] is 111%; in test [2] it was 114%; in test [3], 120%; in [4], 112%; in [5], 114%; in test [6], 106%. Besides, the growth in test [7] is 110%; in test [8], 104%; in test [9] it was 94%; in test [10] it was 101%; in test [11], 105%; in [12], 92.8%. The growth in test [13] was 91%; in test [14], 104%; in [15], 105%; in [16] it was 88.2%; in test [17], 103%; in [18], 101%. Further, the growth was 103% in test [20] and 106% in test [19].
Consider `CCCCCN(CCCCC)CCCCCCCCN1CCCc2ccccc21`, for which the growth in [1] is 101%; in test [2], 7.49% (active); in [3], 99.2%; in test [4] it was 90.9%; in test [5], 115%; in [6] it was 86.9%. The growth in test [7] is 80.1%; in test [8], 107%; in test [9] it was 95.2%; in test [10] it was 89.8%; in test [11], 89.7%; in test [12] it was 25.6%. Further, the growth in test [13] was 76.6%; in test [14], 102%; in test [15], 101%; in test [16] it was 79.5%; in [17], 100%; in [18], 101%. For the same compound, the growth in test [19] is 105%.
As for `O=S(=O)(/N=c1/n(-c2ccccc2)nc2n1CCN2C1=NCCN1)c1ccc(-c2ccccc2)cc1`, the growth in [1] is 108%; in test [2], 88.6%; in test [3], 112%; in test [4], 86.2%; in test [5], 87.9%; in [6], 91.7%. Moreover, the growth in test [7] is 97.7%; in test [8], 93.1%; in test [9] it was 103%; in [10] it was 106%; in test [11], 99.4%; in test [12], 100%. The growth in [13] was 85%; in [14] it was 97.1%; in test [15], 92.7%; in [16] it was 93.8%; in test [17], 90.6%; in test [18] it was 109%. Besides, the growth was 93% in test [20] and 105% in test [19].
`CCCCN(CCCC)CC(O)c1ccc(OCc2ccccc2)c2ccccc12` (stereo unspecified): the growth in test [1] was 89.6%; in [2] it was -4.85% (active); in test [3], 58.6%; in [4], 74.9%; in test [5] it was 106%; in test [6], 74.5%. Besides, the growth in test [7] was 48.6%; in test [8], 101%; in [9] it was 90.2%; in test [10], 72.2%; in test [11], 69.7%; in test [12], 19.1%. In addition, the growth in test [13] is 80.4%; in test [14] it was 96.7%; in test [15], 98.2%; in test [16] it was 63.6%; in test [17] it was 101%; in [18] it was 95.5%. Besides, the growth in [19] is 109%.
